The list is not random: actives were taken first. Their share in the collection is about 7.8%.
Cav3 T inh: human Cav3.2 channel inhibition, primary screen; O95180; Cav3.2-expressing cells, Fluo-4 calcium fluorescence FDSS; hits give low values; B-score at 10 µM; 100,000 compounds, 4% hits;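 active = single-dose well whose peak fluorescence ratio is a statistical outlier from its plate by either plate-standardised score or position-corrected B-score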
PostGolgi yeast: growth inhibition of a yeast mutant, post-Golgi transport screen | post-Golgi transport phenotypic cell assay | 98,000 compounds, 0.9% hits | inhibition, % at 10 µM;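 note: yeast cells grown in 1536-well plates; yeast grown about 18 h at 30C before absorbance read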
sEH act: increases human soluble epoxide hydrolase activity; P34913; purified human sEH enzymatic activity, activator screen; activation, % at 2 µM; 91,000 compounds, 0.04% hits; in the data active = activation above about 37%
Target sequence (P34913 whole entry, looked up): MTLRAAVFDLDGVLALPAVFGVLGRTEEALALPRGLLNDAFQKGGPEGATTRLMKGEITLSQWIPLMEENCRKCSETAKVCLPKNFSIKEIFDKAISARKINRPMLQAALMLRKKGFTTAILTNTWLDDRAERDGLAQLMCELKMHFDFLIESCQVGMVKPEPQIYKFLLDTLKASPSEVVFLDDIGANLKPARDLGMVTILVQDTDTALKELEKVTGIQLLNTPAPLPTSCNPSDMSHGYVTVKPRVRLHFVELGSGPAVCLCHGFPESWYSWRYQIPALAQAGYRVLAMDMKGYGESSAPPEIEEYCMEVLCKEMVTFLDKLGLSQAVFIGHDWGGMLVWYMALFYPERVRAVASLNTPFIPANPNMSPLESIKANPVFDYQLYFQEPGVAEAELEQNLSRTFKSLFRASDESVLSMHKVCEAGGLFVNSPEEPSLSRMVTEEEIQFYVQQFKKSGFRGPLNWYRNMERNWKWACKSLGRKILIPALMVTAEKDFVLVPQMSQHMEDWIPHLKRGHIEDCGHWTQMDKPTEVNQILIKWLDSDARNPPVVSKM
PostGolgi ctrl: yeast control strain growth, post-Golgi counter-screen; efflux-deficient yeast background strain, growth absorbance A615, 16 h; inhibition, % at 10 µM; 98,000 compounds, 5% hits
sEH inh: blocks human soluble epoxide hydrolase activity | inhibition, % at 2 µM | P34913 | 91,000 compounds, 0.34% hits | recombinant human sEH enzymatic activity assay | AID 707; in the data active = inhibition above about 80%
Hits are given with their value; n = inactive; x = no result shown. Cut-off read from the data, not from the text of the source, unless noted: active = inhibition above about 30%; inactive = the rest.

SMILES | Cav3 T inh | PostGolgi yeast | sEH act | PostGolgi ctrl | sEH inh
c1ccc(Nc2nc(-c3cccs3)cs2)nc1 | -5 | n | n | 31 | n
O=C1CC(NCCC2=CCCCC2)C(=O)N1c1cccc(Cl)c1Cl (centres undefined) | -3.4 | n | n | n | n
COc1ccc(OC)c(C(O)c2coc3ccc(O)c(CN4CCOCC4)c23)c1 (centres undefined) | n | n | x | n | x
Cc1nc(CS(=O)c2ccc(Cl)cc2)cc(NCc2ccc(Cl)cc2Cl)n1 (centres undefined) | -5.8 | n | n | 35 | n
C/C(=N\NC(=O)c1cccc(Cl)c1)c1cccc(NC(=O)c2ccco2)c1 | -5.49 | n | n | n | n
C[C@H]1C=C(C(=O)O)O[C@@H](OCc2ccc(CO)cc2)C1 | n | x | x | x | x
COc1ccc(NC(=O)CSc2nnc(Cc3cccs3)n2-c2ccc(C)cc2)cc1 | -5.26 | n | n | n | n
COc1ccc(C)cc1NC(=O)CSc1nnc(COc2ccc(Cl)cc2)n1Cc1ccco1 | n | n | n | 40.0 | n
COc1ccccc1OCc1nc(Cc2ccc(Cl)cc2)no1 | -5.2 | n | n | n | n
Cc1ccc(S(=O)(=O)c2ccc(Oc3cccc(C)c3)cc2)cc1 | n | n | n | n | n
Fc1cccc(Cn2cc(C(=S)N3CCCCC3)c3ccccc32)c1 | -4.9 | n | n | n | n
Cc1ccc(N2C(=O)C(Cl)=C(Nc3c(C)n(C)n(-c4ccccc4)c3=O)C2=O)cc1 | n | n | n | 33 | n
CC(=NCc1ccco1)c1c(C)[nH]n(-c2nc3ccccc3s2)c1=O | n | n | n | n | n
CC(C)(C)NC(=O)CSc1nnc(C2CC2)n1Cc1ccccc1 | n | n | x | n | x
COc1ccc(OC)c(CCNC(=O)CS(=O)(=O)Cc2nc(-c3ccc(C)cc3)oc2C)c1 | -5.93 | n | n | n | n
CN(C)c1oc(-c2ccccc2Cl)nc1P(=O)(c1ccccc1)c1ccccc1 | -7.3 | 31 | n | n | n
COc1c(N2CCNC(C)C2)c(F)cc2c(=O)c(C(=O)O)cn(C3CC3)c12 (centres undefined) | n | x | x | x | x
COc1ccc(Cl)cc1NC(=O)CC(C)c1ccccc1 (centres undefined) | -7.6 | n | n | n | n
O=C(N/N=C\c1cc(Br)cs1)C1COc2ccccc2O1 (centres undefined) | n | n | n | 37.4 | n
CCOC(=O)c1c(-c2ccc(C)c(C)c2)csc1NC(=O)C1CC=CCC1C(=O)O (centres undefined) | x | n | n | 33 | n
CCCCC(CC)CNC(=O)c1cccs1 (centres undefined) | n | n | x | n | x
COc1cccc(CN2CCN(C(=O)c3ccco3)CC2)c1OC | n | x | n | x | n
COC(=O)CNC(=O)c1c(-c2ccccc2Cl)noc1C | n | n | n | n | n
Cc1cc(C)cc(N(CC(=O)NC2CCCCC2)C(=O)c2ccc(C)s2)c1 | n | n | n | n | n
CCOC(=O)C1CCCN(c2cc(C)nc3cc(-c4ccc(F)cc4)nn23)C1 (centres undefined) | n | n | n | 42.4 | n
SMILES | Cav3 T inh | PostGolgi yeast | sEH act | PostGolgi ctrl | sEH inh
Nc1c(C(=O)c2ccccc2)sc(Nc2ccccc2)c1S(=O)(=O)c1ccccc1 | -3.81 | x | n | x | n
COC(=O)C[C@H]1c2cc(F)ccc2S(=O)(=O)N1Cc1ccccc1 | n | x | x | x | x
O=C(CN(Cc1cccs1)C(=O)CNC(=O)c1ccco1)NC1CCCCC1 | n | n | n | n | n
Cc1cc2nn(-c3cccc4ccccc34)nc2cc1NC(=O)c1cccs1 | -4.3 | n | n | n | n
COc1cc(C)nc(NC(=O)COc2ccc(Cl)cc2C)n1 | n | n | n | n | n
O=C(/C=C/c1cccs1)N1CCC2(CC1)Oc1ccc(Cl)cc1C(=O)C21CC(c2ccccc2)=NO1 (centres undefined) | n | x | x | x | x
Cc1cc(C)n2nc(SCc3cc(=O)oc4ccc5ccccc5c34)nc2n1 | x | n | n | n | n
CC(C)C(=O)NC(c1ccco1)c1ccc2cccnc2c1O (centres undefined) | n | n | n | 32.5 | n
O=c1oc2c3c4c(cc2c2c1CCC2)OCCN4CCC3 | n | n | n | n | n
COc1ccc(NC(=O)N(C2CCCCC2)C(C)c2cccnc2)c(OC)c1 (centres undefined) | n | 80 | n | n | n
CCCCNC(=O)c1ccc(CNc2c(N3CCC(C(=O)OCC)CC3)c(=O)c2=O)cc1 | n | x | n | x | n
CCO[C@@H]1OC(C(=O)N2CCN(C)CC2)=C[C@H](C(C)(C)C)[C@H]1CCCO | n | x | x | x | x
CCOc1ccc2[nH]c(=O)c(CN(CC3COCCO3)C(=O)c3ccco3)cc2c1 (centres undefined) | n | x | x | x | x
O=C(c1cccs1)N1CCc2c([nH]c3ccccc23)C1c1ccc(Cl)cc1 (centres undefined) | n | n | n | 30 | n
Cc1cccc(NC(=O)C2NC(=O)CC2c2ccccc2)c1C (centres undefined) | n | n | n | n | n
COc1ccccc1CC(=O)O/N=C(\N)Cc1cccc2ccccc12 | n | n | n | 30 | n
CN(C)CCCNc1oc(-c2cccc(Cl)c2)nc1C#N | n | n | n | n | n
Cc1c(C=O)cnn1CCC(=O)O | n | x | n | x | n
NS(=O)(=O)c1ccc(NC(=O)C2COc3ccccc3O2)cc1 (centres undefined) | n | n | n | n | n
O=C(C1c2ccccc2Oc2ccccc21)N1CCN(c2ccc(Cl)cc2)CC1 | x | n | n | 37.4 | n
COC(=O)C1=C(C(=O)OC)[C@@H]2N(Cc3ccccc3)c3ccccc3[C@@]23C[C@@H](CO)N(C(=O)NC2CCCC2)C3=N1 | n | x | x | x | x
CC(C)n1c2ccccc2c2nc3ccccc3nc21 | n | n | n | 46 | n
Cc1cc(C)c(S(=O)(=O)NCCn2ccc3ccccc32)c(C)c1 | n | n | n | 57 | n
Cc1c(Cc2ccccc2)c(=O)oc2c(C)c(OCc3nn[nH]n3)ccc12 | n | 31 | n | n | n
COc1ccccc1-c1nnc2sc(-c3cc4ccccc4o3)nn12 | x | n | n | 40.5 | n
SMILES | Cav3 T inh | PostGolgi yeast | sEH act | PostGolgi ctrl | sEH inh
Brc1ccc(-c2nc3ncccn3c2NC2CCCCC2)o1 | n | n | n | 45 | n
O=C(CSc1nnnn1-c1ccccc1)N1CCCc2ccccc21 | n | n | n | n | n
CCCn1c(SCc2ccccc2)nc2c1c(=O)[nH]c(=O)n2C | n | n | x | 50 | x
CCOc1ccc(CC(=O)NCc2ccc3c(c2)cc(C)n3C)cc1 | -8.1 | x | x | x | x
CC(C)CC(=O)Nc1ccc(N2CCOCC2)cc1 | n | n | n | n | n
CCOC(=O)Nc1ccc(S(=O)(=O)Nc2cc(C)nc(C)n2)cc1 | n | n | n | n | n
CCn1c(SCC(=O)N2CCCc3ccccc32)nnc1-c1ccoc1C | n | x | n | x | n
O=C(N/N=C/c1ccco1)c1cc(-c2ccccc2)n[nH]1 | n | x | n | x | n
CCCCSc1nnc([C@@H](NC(=O)OC(C)(C)C)C(C)C)o1 | n | n | n | n | n
CN1CCN(C(=O)C2=C[C@H](c3ccc4c(c3)OCO4)C[C@H](OCCCCO)O2)CC1 | n | x | x | x | x
COc1ccc(Cl)cc1NC(=O)C(C)N1CCN(C/C=C/c2ccccc2)CC1 (centres undefined) | n | 65 | n | n | n
COc1cccc(C(=O)Nc2ccccc2N2CCOCC2)c1 | x | n | n | n | n
